{"source": "PubChem BioAssay (NCATS)", "key": {"[1]": {"molecular_target": "ATP-dependent 6-phosphofructokinase (Trypanosoma brucei brucei) (UniProt O15648)", "sequence (O15648 whole entry, looked up)": "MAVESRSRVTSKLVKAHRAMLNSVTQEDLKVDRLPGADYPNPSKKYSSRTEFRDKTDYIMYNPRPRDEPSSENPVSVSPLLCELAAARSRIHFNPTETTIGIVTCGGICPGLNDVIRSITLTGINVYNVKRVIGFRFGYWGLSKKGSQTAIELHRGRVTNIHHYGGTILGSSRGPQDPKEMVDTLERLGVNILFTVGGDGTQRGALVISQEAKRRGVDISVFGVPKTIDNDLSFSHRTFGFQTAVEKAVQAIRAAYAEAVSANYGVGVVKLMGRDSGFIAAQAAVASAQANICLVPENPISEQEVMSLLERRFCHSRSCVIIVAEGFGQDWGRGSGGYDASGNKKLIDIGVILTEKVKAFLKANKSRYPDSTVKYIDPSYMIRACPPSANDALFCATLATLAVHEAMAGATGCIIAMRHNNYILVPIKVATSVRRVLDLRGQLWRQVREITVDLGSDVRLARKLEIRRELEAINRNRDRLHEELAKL", "assay": "qHTS Assay to Find Inhibitors of T. brucei phosphofructokinase: hit validation (AID 492961);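 note: luminescence reports ADP formed as PFK phosphorylates fructose-6-phosphate with ATP; series mostly up to about 51 µM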", "method_in_brief": "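PFK 1.25 nM, F6P 0.5 mM, ATP 0.1 mM, MgCl2 5 mM, 0.1 M TEA pH 8.0, Tween20 0.01%, BSA 0.1%; 45 min RT. ADP-Glo two-step detection, luminescence. qHTS titration; curve fitting with curve-class categorization.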"}, "[2]": {"molecular_target": "Ubiquitin carboxyl-terminal hydrolase 1 (Homo sapiens) (UniProt O94782)", "sequence (O94782 whole entry, looked up)": "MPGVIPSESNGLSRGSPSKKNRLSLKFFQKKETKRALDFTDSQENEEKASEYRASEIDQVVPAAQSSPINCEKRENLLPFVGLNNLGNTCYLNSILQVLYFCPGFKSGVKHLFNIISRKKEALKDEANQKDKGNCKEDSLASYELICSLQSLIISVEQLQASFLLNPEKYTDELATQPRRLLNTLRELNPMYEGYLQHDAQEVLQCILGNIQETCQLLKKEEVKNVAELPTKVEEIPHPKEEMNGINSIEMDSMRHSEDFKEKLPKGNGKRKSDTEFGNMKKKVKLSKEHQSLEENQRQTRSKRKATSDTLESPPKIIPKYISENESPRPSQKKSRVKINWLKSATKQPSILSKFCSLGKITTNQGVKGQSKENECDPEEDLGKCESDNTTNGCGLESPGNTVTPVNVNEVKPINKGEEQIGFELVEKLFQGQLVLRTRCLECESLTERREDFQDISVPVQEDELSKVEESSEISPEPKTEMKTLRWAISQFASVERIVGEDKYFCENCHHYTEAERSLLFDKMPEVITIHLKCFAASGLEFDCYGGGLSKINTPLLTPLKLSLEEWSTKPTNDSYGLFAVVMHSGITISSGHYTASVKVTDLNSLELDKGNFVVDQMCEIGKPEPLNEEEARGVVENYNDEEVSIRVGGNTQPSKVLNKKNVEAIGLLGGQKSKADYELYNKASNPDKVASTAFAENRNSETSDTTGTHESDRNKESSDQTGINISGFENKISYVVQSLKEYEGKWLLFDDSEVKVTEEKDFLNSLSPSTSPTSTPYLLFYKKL", "assay": "Inhibitors of USP1/UAF1: Pilot qHTS (AID 504865);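 note: rhodamine fluorescence freed from ubiquitin-rhodamine substrate followed over time; top concentration of the series differs between compounds; nearly all actives have a fitted effect of over 35% in size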", "method_in_brief": "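In 50mM HEPES pH 7.8 containing 0.5mM EDTA, 1mM TCEP, 0.1 mg/ml BSA and 0.01% Tween-20, 1nM USP1/UAF1 is exposed to compound for 15 min, then Ub-Rho (150nM final) is added and fluorescence is read over time.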"}, "[3]": {"molecular_target": "D(1A) dopamine receptor (Homo sapiens) (UniProt P21728)", "assay": "HTS Assay for Allosteric Agonists of the Human D1 Dopamine Receptor: Primary Screen for Antagonists (AID 488983);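 note: calcium flux response to an EC80 dopamine challenge measured with no-wash dye; nearly all actives have a fitted effect of over 65% in size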", "method_in_brief": "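Screening of inducible HEK293 T-REx D1 cells: compound first, EC80 dopamine 180 s later, each phase read kinetically for calcium over 180 s.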"}, "[4]": {"assay": "Validation screen for small molecules that induce genotoxicity in human embryonic kidney (HEK293T) cells expressing luciferase-tagged ELG1 (AID 493106)", "method_in_brief": "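Reporter-gene quantitative HTS in HEK293T cells carrying luciferase-tagged ELG1, whose level climbs under genotoxic stress. Compound exposure lasts 16 hr at 37 °C before luciferase detection.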"}, "[5]": {"molecular_target": "ATPase family AAA domain-containing protein 5 (Homo sapiens) (UniProt Q96QE3)", "sequence (Q96QE3 whole entry, looked up, the tested form may be a part)": "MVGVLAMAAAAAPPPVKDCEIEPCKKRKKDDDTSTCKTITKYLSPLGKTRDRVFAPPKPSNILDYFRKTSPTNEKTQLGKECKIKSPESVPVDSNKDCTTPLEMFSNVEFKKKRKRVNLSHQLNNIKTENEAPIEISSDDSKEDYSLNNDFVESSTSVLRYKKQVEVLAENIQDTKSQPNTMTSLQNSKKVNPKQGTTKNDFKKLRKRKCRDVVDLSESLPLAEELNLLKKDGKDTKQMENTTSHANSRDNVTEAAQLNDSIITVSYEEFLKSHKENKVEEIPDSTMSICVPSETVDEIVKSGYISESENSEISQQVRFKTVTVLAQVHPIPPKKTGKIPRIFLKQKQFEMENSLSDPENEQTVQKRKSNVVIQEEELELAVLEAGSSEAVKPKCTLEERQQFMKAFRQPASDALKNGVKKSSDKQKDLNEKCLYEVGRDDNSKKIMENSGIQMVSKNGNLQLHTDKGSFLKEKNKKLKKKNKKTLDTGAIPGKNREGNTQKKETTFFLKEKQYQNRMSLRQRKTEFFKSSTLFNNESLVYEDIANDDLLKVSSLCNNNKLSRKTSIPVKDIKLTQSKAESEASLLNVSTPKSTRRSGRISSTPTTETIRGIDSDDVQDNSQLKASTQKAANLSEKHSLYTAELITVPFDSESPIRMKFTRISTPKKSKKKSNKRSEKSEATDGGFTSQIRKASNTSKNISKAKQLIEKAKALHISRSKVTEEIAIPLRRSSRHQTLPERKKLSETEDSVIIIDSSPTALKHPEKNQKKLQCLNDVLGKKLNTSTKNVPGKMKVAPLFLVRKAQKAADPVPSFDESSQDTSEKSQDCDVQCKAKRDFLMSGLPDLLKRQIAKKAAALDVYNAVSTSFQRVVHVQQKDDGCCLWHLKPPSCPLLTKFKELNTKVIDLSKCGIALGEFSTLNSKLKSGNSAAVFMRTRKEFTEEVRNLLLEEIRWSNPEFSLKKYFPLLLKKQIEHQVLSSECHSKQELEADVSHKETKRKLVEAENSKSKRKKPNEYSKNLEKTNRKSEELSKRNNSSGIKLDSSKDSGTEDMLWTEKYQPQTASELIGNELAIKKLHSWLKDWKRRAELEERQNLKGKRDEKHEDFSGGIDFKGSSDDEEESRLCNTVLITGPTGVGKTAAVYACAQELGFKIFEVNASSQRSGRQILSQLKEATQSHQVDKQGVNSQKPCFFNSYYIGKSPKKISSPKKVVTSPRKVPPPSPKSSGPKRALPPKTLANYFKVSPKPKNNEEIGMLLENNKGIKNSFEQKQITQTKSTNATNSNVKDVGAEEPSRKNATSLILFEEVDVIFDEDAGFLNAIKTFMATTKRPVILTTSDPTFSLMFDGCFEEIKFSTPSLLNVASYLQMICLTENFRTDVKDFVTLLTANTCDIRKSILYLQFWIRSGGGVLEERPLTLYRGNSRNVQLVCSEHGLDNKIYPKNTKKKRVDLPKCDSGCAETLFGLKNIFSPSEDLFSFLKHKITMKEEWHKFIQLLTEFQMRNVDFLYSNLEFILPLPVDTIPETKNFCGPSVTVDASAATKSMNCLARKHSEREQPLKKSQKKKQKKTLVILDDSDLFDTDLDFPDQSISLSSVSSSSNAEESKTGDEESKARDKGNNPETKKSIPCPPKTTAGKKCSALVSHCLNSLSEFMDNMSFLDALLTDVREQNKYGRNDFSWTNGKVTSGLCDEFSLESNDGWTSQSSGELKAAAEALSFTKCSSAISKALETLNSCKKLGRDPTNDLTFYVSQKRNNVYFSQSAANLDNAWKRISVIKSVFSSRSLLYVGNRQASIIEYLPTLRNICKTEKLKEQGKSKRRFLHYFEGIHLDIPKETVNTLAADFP", "assay": "Validation screen for small molecules that inhibit ELG1-dependent DNA repair in human embryonic kidney (HEK293T) cells expressing luciferase-tagged ELG1 (AID 493107);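 note: cells co-treated with the DNA-damaging agent 5-fluorouridine alongside compound; series mostly up to about 46 µM; nearly all actives have a fitted effect of over 70% in size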", "method_in_brief": "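Quantitative HTS in HEK293T cells carrying luciferase-tagged ELG1, stimulated with 5-fluorouridine alongside compound for 16 hr. Loss of luciferase signal marks inhibition of ELG1 response.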"}, "[6]": {"assay": "Nrf2 qHTS screen for inhibitors: Validation (AID 493153; active = well fitted inhibition curve with a large enough effect in the main read-out, with a control signal flat, not every such curve was filed as active)", "settings": "viability change: measured here: cytotoxicity max response", "method_in_brief": "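Dose-response validation uses reporter A549 cells with firefly luciferase under an antioxidant response element. Compounds stay on cells 18-24 h at 37°C, and luminescence indicates Nrf2-driven transcription.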"}, "[7]": {"assay": "qHTS for Inhibitors of Cell Surface uPA Generation: Validation Assay (AID 493164)", "method_in_brief": "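RAW 264.7, 4000 cells/well, o/n plating; cpd 7-pt 1:5 dilution 2.45 nM–38.3 uM final; 18 h, 37 C/5% CO2; ATP-Lite, 5 s luminescence exposure.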"}, "[8]": {"molecular_target": "Peptidyl-prolyl cis-trans isomerase NIMA-interacting 1 (Homo sapiens) (UniProt Q13526)", "sequence (Q13526 whole entry, looked up)": "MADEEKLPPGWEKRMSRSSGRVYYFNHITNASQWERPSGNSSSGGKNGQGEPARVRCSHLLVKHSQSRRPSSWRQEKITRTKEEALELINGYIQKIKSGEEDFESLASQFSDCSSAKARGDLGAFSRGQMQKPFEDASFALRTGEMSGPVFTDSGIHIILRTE", "assay": "qHTS Validation Assay to Find Inhibitors of Pin1 (AID 504536; active = well fitted inhibition curve with a large enough effect in the polarisation, with a control signal flat, not every such curve was filed as active; the % refers to the polarisation)", "method_in_brief": "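Fluorescence polarization competition: compounds (titration) displace HiFluor-488-labeled Pin1-1b peptide from Pin1 (0.3 uM final) in pH 7.5 HEPES buffer with DTT, 10 min at room temperature; %Activity normalized to no-enzyme wells, curves fitted.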"}, "[9]": {"molecular_target": "Phosphoglycerate kinase, glycosomal (Trypanosoma brucei brucei) (UniProt P07378)", "assay": "qHTS Validation Assay to Find Inhibitors of Phosphoglycerate Kinase (AID 504547)", "method_in_brief": "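Substrate/PGK mix plus compound; reaction started with GAPDH (100nM final) to form 1,3-BPG; 60 min RT; Kinase-Glo Plus 10 min; luminescence. TEA 100mM pH 7.6, MgCl2 5mM, Tween-20 0.01%.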"}, "[10]": {"molecular_target": "phosphoglycerate mutase (Leishmania major) (UniProt Q4Q090)", "assay": "qHTS Validation Assay to Find Inhibitors of Phosphoglycerate Mutase (AID 504548); note: series mostly up to about 58 µM", "method_in_brief": "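Luminescent end-point read-out via Kinase-GloPlus after a 10-minute development. Reaction: 1.25nM Leishmania major PGAM with substrate and compound, 45 minutes at room temperature in TEA buffer (pH 7.6) with MgCl2 and Tween-20.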"}, "[11]": {"assay": "qHTS for Inhibitors of ATXN expression: Validation of Cytotoxic Assay (AID 588349)", "method_in_brief": "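HEK293, compound dose series, 72 hr / 37 degrees C; viability via CellTiter Glo (intracellular ATP).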"}, "[12]": {"assay": "qHTS for Inhibitors of ATXN expression: Validation (AID 588378); note: series mostly up to about 57 µM; nearly all actives have a fitted effect of over 75% in size", "method_in_brief": "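Compounds were pinned onto attached HEK293 cells carrying an ATXN2-firefly luciferase construct and incubated 24 hrs at 37 degrees C. Each well then received a fluorescent viability reagent followed by luciferase substrate for end-point luminescence.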"}, "[13]": {"molecular_target": "DNA dC->dU-editing enzyme APOBEC-3G (Homo sapiens) (UniProt Q9HC16)", "sequence (Q9HC16 whole entry, looked up)": "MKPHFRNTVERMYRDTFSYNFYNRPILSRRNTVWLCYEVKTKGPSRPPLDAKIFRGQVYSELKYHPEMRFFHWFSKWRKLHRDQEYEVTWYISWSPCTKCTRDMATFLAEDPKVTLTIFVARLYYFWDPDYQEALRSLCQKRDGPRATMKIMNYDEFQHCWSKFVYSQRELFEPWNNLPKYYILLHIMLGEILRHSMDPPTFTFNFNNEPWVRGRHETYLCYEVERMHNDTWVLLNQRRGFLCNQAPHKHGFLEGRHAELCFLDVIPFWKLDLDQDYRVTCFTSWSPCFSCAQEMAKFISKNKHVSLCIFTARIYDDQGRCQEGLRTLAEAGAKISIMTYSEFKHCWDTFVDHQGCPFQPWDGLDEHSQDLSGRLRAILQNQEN", "assay": "qHTS for inhibitors of Vif-A3G interactions: Validation (AID 588379)", "method_in_brief": "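HeLa cells stably expressing Vif and A3G-eYFP, 700 cells/well, incubated overnight at 37 deg C, then exposed to compound overnight at 37 deg C. Inhibition of Vif-mediated degradation read as increased yellow fluorescence (Ex 488/Em 500-530) by laser-scanning cytometry.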"}, "[14]": {"molecular_target": "Bile acid receptor (Homo sapiens) (UniProt Q96RI1)", "assay": "qHTS assay for small molecule antagonists of farnesoid X receptor signaling (AID 588526; calls by dose curve)", "method_in_brief": "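Concentration-response titrations were fitted to the Hill equation for half-maximal inhibition and maximal response, with data normalised to 50 uM chenodeoxycholic acid and DMSO control wells. Cells: FXR-UAS-bla HEK293T, dialyzed FBS.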"}, "[15]": {"molecular_target": "Glucocorticoid receptor (Homo sapiens) (UniProt P04150)", "sequence (P04150 whole entry, looked up)": "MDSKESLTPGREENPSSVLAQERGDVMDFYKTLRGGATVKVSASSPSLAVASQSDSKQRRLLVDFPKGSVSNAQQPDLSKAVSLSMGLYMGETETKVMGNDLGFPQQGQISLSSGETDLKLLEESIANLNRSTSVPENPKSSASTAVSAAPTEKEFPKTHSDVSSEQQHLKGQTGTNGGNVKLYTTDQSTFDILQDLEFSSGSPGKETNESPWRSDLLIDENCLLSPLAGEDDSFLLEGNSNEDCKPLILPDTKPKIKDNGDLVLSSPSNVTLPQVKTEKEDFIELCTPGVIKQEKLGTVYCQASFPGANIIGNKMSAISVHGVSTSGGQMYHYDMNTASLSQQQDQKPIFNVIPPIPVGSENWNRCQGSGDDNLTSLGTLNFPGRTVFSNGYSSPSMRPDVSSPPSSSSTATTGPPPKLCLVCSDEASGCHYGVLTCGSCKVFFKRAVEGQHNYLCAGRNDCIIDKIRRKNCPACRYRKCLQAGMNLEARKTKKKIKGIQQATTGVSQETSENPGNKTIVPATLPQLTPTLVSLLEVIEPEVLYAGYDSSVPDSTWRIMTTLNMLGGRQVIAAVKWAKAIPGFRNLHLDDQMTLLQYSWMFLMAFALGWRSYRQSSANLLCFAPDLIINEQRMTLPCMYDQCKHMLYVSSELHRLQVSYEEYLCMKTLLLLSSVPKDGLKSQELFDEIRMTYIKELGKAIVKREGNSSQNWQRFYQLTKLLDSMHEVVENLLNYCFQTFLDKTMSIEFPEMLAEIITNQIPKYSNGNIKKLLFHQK", "assay": "qHTS assay for small molecule agonists of glucocorticoid receptor signaling (AID 588532; active = well fitted curve in the direction sought with a large enough effect in the signal ratio, with a control signal flat; the % refers to the signal ratio)", "settings": "HeLa MMTV-bla, beta-lactamase ratio, agonist, 18 h; stronger effect = higher value; percent of dexamethasone control, DMSO zero", "method_in_brief": "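MMTV-bla HeLa, beta-lactamase reporter; medium with 1% charcoal/dextran-stripped FBS; cpds up to 92 uM, 18 h, 37 C; CCF4 readout 460/530 nm; Hill fit → EC50, efficacy vs 0.1 uM dexamethasone = 100%.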"}, "[16]": {"molecular_target": "Estrogen receptor (Homo sapiens) (UniProt P03372)", "sequence (P03372 whole entry, looked up)": "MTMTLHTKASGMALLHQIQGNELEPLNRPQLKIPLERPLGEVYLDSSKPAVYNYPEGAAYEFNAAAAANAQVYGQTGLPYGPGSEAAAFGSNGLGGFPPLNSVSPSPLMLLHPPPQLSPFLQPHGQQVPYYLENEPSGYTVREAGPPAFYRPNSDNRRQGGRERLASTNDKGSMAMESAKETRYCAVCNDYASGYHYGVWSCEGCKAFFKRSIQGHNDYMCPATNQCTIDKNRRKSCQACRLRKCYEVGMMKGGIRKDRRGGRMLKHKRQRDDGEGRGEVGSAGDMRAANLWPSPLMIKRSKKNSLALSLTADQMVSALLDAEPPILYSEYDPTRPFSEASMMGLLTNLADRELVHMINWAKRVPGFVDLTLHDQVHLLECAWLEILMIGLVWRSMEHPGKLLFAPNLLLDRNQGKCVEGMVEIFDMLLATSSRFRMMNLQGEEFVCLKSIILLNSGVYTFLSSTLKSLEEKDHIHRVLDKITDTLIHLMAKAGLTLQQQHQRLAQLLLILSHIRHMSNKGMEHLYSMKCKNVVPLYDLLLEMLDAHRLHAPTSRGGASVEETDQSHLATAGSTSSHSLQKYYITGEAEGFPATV", "assay": "qHTS assay for small molecule antagonists of estrogen receptor alpha signaling (AID 588513; active = well fitted curve in the direction sought with a large enough effect in the signal ratio, with a control signal flat, not every such curve was filed as active; the % refers to the signal ratio)", "method_in_brief": "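Fluorescence from CCF4 substrate after 2 h at room temperature gave reporter activity; cells had been exposed to compound and 0.5nM 17-beta-estradiol for 18 h at 37 C. Hill-equation fitting yielded IC50 and maximal response.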"}, "[17]": {"molecular_target": "Estrogen receptor (Homo sapiens) (UniProt P03372)", "assay": "qHTS assay for small molecule agonists of estrogen receptor alpha signaling (AID 588514; calls by dose curve; note: nearly all actives have a fitted effect of over 70% in size)", "method_in_brief": "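Reporter-gene assay. […] controls beta-lactamase in HEK 293 GripTite cells; after 18 hrs with compound, CCF4 substrate is added for 2 hrs and fluorescence is read.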"}}, "note": "Inconclusive results are not listed. Where a call stands in place of a potency, no number is given. Calls of active or inactive are those of the source. Unless noted, calls come from the whole dose curve; as a rule, active = well fitted curve in the direction sought with a large enough effect; inconclusive = small, poorly fitted or top-dose-only effect, or another doubt; inactive = no such curve, though single readings can be large; an effect the other way counts as inactive or inconclusive."}
{"compound": "COc1ccc2c(c1OC)C(=O)OC2[C@H]1c2c(cc3c(c2OC)OCO3)CCN1C", "note": "(stereo not given in full)", "values": [{"measurement": "outcome", "setting": "[1]", "value": "inactive"}, {"measurement": "outcome", "setting": "[2]", "value": "inactive"}]}
{"compound": "COc1ccc2cc([S+]([O-])Cc3ncc(C)c(OC)c3C)nc2c1", "values": [{"measurement": "outcome", "setting": "[3]", "value": "inactive"}, {"measurement": "outcome", "setting": "[4]", "value": "inactive"}, {"measurement": "outcome", "setting": "[5]", "value": "inactive"}, {"measurement": "outcome", "setting": "[6]", "value": "inactive"}, {"measurement": "viability change", "setting": "[6]", "value": -3.22, "unit": "%"}, {"measurement": "outcome", "setting": "[7]", "value": "inactive"}, {"measurement": "outcome", "setting": "[8]", "value": "inactive"}, {"measurement": "outcome", "setting": "[9]", "value": "inactive"}, {"measurement": "outcome", "setting": "[10]", "value": "inactive"}, {"measurement": "outcome", "setting": "[11]", "value": "inactive"}, {"measurement": "outcome", "setting": "[12]", "value": "inactive"}]}
{"compound": "COc1ccc([C@@H]2CNC(=O)C2)cc1OC1CCCC1", "values": [{"measurement": "outcome", "setting": "[1]", "value": "inactive"}, {"measurement": "outcome", "setting": "[2]", "value": "inactive"}, {"measurement": "outcome", "setting": "[13]", "value": "inactive"}]}
{"compound": "CCN1CCN(C(=O)N[C@H](C(=O)N[C@@H]2C(=O)N3C(C(=O)O)=C(CSc4nnnn4C)CS[C@@H]23)c2ccc(O)cc2)C(=O)C1=O", "values": [{"measurement": "outcome", "setting": "[2]", "value": "inactive"}]}
{"compound": "O=C1c2cccc(O)c2C(=O)c2c(O)cc(CO)cc21", "values": [{"measurement": "Potency", "setting": "[14]", "value": "inactive"}, {"measurement": "activation", "setting": "[15]", "value": "-14.5% (inactive)"}]}
{"compound": "CN(C)CC[C@H](c1ccc(Cl)cc1)c1ccccn1", "values": [{"measurement": "outcome", "setting": "[2]", "value": "inactive"}]}
{"compound": "CC(C)[C@H](CO)Nc1nc(Nc2cccc(Cl)c2)c2ncn(C(C)C)c2n1", "values": [{"measurement": "outcome", "setting": "[13]", "value": "inactive"}]}
{"compound": "COc1cc2ncnc(Nc3cccc(Br)c3)c2cc1OC", "values": [{"measurement": "outcome", "setting": "[13]", "value": "inactive"}]}
{"compound": "C[C@@]12C(=O)OC(=O)[C@@]1(C)C1CCC2O1", "values": [{"measurement": "outcome", "setting": "[2]", "value": "inactive"}]}
{"compound": "Cc1ccc(O)c(C(CCN(C(C)C)C(C)C)c2ccccc2)c1", "note": "(stereo not given)", "values": [{"measurement": "outcome", "setting": "[2]", "value": "inactive"}]}
{"compound": "COc1ccc(C(C)=O)c(O)c1", "values": [{"measurement": "outcome", "setting": "[2]", "value": "inactive"}]}
{"compound": "C[C@]12CC[C@@H]3c4ccc(O)cc4CC[C@H]3[C@H]1CC[C@H]2O", "values": [{"measurement": "activation", "setting": "[15]", "value": "-15.8% (inactive)"}]}
{"compound": "OC[C@@H](O)[C@@H](O)[C@H](O)[C@@H](O)CO", "values": [{"measurement": "Potency", "setting": "[16]", "value": "inactive"}, {"measurement": "outcome", "setting": "[17]", "value": "inactive"}]}
{"compound": "Nc1nc2c(c(=O)[nH]1)N(C=O)[C@H](CNc1ccc(C(=O)N[C@@H](CCC(=O)O)C(=O)O)cc1)CN2", "values": [{"measurement": "outcome", "setting": "[1]", "value": "inactive"}, {"measurement": "outcome", "setting": "[2]", "value": "inactive"}]}
